These results are taken from PubChem BioAssay AID1259421 (Broad Institute, 2018).

Each structure is given as a SMILES string. Several values for one entry are separate records, joined by “and”; a condition that tells them apart may be missing. Equal entries are not always repeated. Among all 6,400 compounds or so, about 610 (9.5%) were called active. This is one part of a sample in which actives are shown more often than they occur. No stated cut-off is given here; in the data, active means activity change below about -70%; inconclusive means no clear call, values can overlap the other calls; inactive means above that.

A short description of the assay: Toxoplasma gondii ME49Luc growth in HeLa cells, luciferase, no IFN-y, primary screen (AID 1259421). Particulars: T. gondii ME49Luc in HeLa, 72 h, active compounds read low, concentration not given here.
For `CC(C)C1C2CCC(C2)C1N` (centres undefined), the activity change, negative = inhibition is -31.8% (inactive).

As to `CC(C)(C)NC[C@@H](O)COc1nsnc1N1CCOCC1`, the activity change, negative = inhibition was 15.6% (inactive) and -4.63% (inactive).

In the case of `O=C(O)c1c(Sc2ccccc2)c2cc(Cl)ccc2n1Cc1ccc(Cl)cc1`, the activity change, negative = inhibition was -5.44% (inactive) and 8.39% (inactive).

For `Oc1ccc2c(c1)OCC1(O)Cc3cc(O)c(O)cc3C21` (centres undefined), the activity change, negative = inhibition was -0.693% (inactive).

As for `CCCn1c(=O)c2[nH]c(C34CC5CC(CC3C5)C4)nc2n(CCC)c1=O`, the activity change, negative = inhibition was -9.56% (inactive).

For `OC[C@H]1O[C@H](O[C@H]2O[C@H](CO)[C@@H](O)[C@H](O)[C@H]2O)[C@H](O)[C@@H](O)[C@@H]1O`, the activity change, negative = inhibition was 7.53% (inactive).

For `NCC(=O)Nc1ccc(-n2nc(C(F)(F)F)cc2-c2ccc3c(ccc4ccccc43)c2)cc1`, the activity change, negative = inhibition was -75.5% (active).

On to `O=C(/C=C/c1ccc(O)c(O)c1)OC(Cc1ccc(O)c(O)c1)C(=O)O` (centres undefined), for which the activity change, negative = inhibition was 2.52% (inactive).

In the case of `CC(=O)c1ccc(O)c(C(N)=O)c1`, the activity change, negative = inhibition was 7.8% (inactive).

Consider `CN1CCC(Nc2ncc3ncnc(Nc4ccc(F)c(Cl)c4)c3n2)CC1`, for which the activity change, negative = inhibition is 7.3% (inactive).

As for `CNC(=O)c1nn(C)c2c1C(C)(C)Cc1cnc(Nc3ccc(N4CCN(C)CC4)cc3)nc1-2`, the activity change, negative = inhibition is -73.5% (active).

For `O=C(O)c1cccnc1Nc1cccc(C(F)(F)F)c1`, the activity change, negative = inhibition was 5.33% (inactive) and 7.04% (inactive).

Take `CCCCCCCCCc1ccc(OCCOCCOCCOCCOCCOCCOCCOCCOCCO)cc1`: the activity change, negative = inhibition was -73.3% (active).

As for `CN1C2CC(OC(=O)C(CO)c3ccccc3)CC1C1OC12` (centres undefined), the activity change, negative = inhibition was 11.1% (inactive).

Take `N=C(N)S/C=C\C(=O)O`: the activity change, negative = inhibition was 28% (inactive).

On to `Cn1cnc2nc(NCCO)nc(NCc3ccccc3)c21`, for which the activity change, negative = inhibition is -3.03% (inactive).

For the compound `CCOC(=O)N1CSCC1C(=O)O` (centres undefined), the activity change, negative = inhibition was 0.0863% (inactive).

As to `CCOC(=O)C1=C(N)Oc2ccc(Br)cc2[C@H]1[C@H](C#N)C(=O)OCC`, the activity change, negative = inhibition is -65.8% (inactive).

With `CC[C@@H](C)Nc1cc(C(=O)NC2CC3CCC(C2)N3c2ccc(C(=O)C3CC3)cn2)c(C)cc1C(N)=O` (some centres undefined), the activity change, negative = inhibition was -89.6% (active).

For the compound `COc1ccc(-c2cc(=O)c3c(O)cc(O[C@@H]4O[C@H](CO[C@H]5O[C@H](C)[C@@H](O)[C@H](O)[C@@H]5O)[C@@H](O)[C@H](O)[C@H]4O)cc3o2)cc1O`, the activity change, negative = inhibition is 14.7% (inactive).

`CCN(CC)CC1CCCCN1CC(=O)N1c2ccccc2C(=O)Nc2cccnc21` (centres undefined): the activity change, negative = inhibition is 5.74% (inactive) and 8.21% (inactive).

`C=C1C(=O)O[C@@H]2[C@H]3C(C)=CC[C@@]34O[C@@]4(C)CC[C@@H]12`: the activity change, negative = inhibition is 18.9% (inactive).

For the compound `CCCCC[C@@H](O)[C@H]1C(=O)O[C@H](C)[C@@H](O)/C=C/C=C/C=C/C=C/C=C(\C)[C@@H](O)C[C@H](O)C[C@H](O)C[C@H](O)C[C@H](O)C[C@H](O)C[C@@H]1O`, the activity change, negative = inhibition was 2.49% (inactive).

For `N#C/C(=C\c1ccc(O)c(O)c1)C(=O)OCCc1cccs1`, the activity change, negative = inhibition was 2.66% (inactive).

Turning to `CC(C)[C@H](CO)Nc1nc(Nc2cccc(Cl)c2)c2ncn(C(C)C)c2n1`, the activity change, negative = inhibition is -86% (active) and -72.5% (active).

Regarding `C[C@H](CCC(=O)NCC(=O)O)[C@H]1CCC2C3C(C[C@H](O)[C@@]21C)[C@@]1(C)CC[C@@H](O)CC1C[C@H]3O` (some centres undefined), the activity change, negative = inhibition is 3.03% (inactive).

For `COC(=O)C(Cc1ccc(OCCn2c(=O)sc3cc(C(=O)c4ccccc4)ccc32)cc1)C(=O)OC`, the activity change, negative = inhibition was 18.5% (inactive).

On to `CN(C)c1nc(N)c(C(=O)Nc2cccnc2)nc1Cl`, for which the activity change, negative = inhibition is 157% (inactive) and 219% (inactive).

With `CC(C)(C)c1cc(C(C)(C)C)c(NC(=O)c2c[nH]c3ccccc3c2=O)cc1O`, the activity change, negative = inhibition was -81.7% (active).

Regarding `Cc1cc(=O)c(C(=O)N[C@@H](C(=O)N[C@@H]2C(=O)N3C(C(=O)O)=C(CSc4nnnn4C)CS[C@H]23)c2ccc(O)cc2)c[nH]1`, the activity change, negative = inhibition was 9.23% (inactive).

`COc1cc(F)c(C(C)C)cc1-c1ccc(C(F)(F)F)cc1CN1C(=O)O[C@H](c2cc(C(F)(F)F)cc(C(F)(F)F)c2)[C@H]1C`: the activity change, negative = inhibition is 13.2% (inactive).

In the case of `CN(C)C(=S)SC(=S)N(C)C`, the activity change, negative = inhibition was 39.1% (inactive).

`CC[C@H](C)n1cc(C)c2c(C(=O)NCc3c(C)cc(C)[nH]c3=O)cc(-c3ccc(N4CCNCC4)nc3)cc21`: the activity change, negative = inhibition is 1.27% (inactive).

Take `CCOC(=O)[C@@H](N)CCC(=O)N[C@@H](CSCc1ccccc1)C(=O)N[C@@H](C(=O)OCC)c1ccccc1`: the activity change, negative = inhibition was -2.09% (inactive).

As for `O=C(/C=C/c1ccc2ccccc2n1)c1ccncc1`, the activity change, negative = inhibition is 3.25% (inactive).

Take `CCCCC(=O)OCC(=O)[C@]1(O)Cc2c(O)c3c(c(O)c2[C@@H](O[C@H]2C[C@H](NC(=O)C(F)(F)F)[C@H](O)[C@H](C)O2)C1)C(=O)c1c(OC)cccc1C3=O`: the activity change, negative = inhibition is -24.8% (inactive).

Regarding `CCS(=O)(=O)N(C)C1c2cc(C#N)ccc2OC(C)(C)C1O` (centres undefined), the activity change, negative = inhibition was -6.08% (inactive).

With `CCCC(CCC)C(=O)OC1C[C@H]2CC[C@@H](C1)[N+]2(C)C` (some centres undefined), the activity change, negative = inhibition was 9.62% (inactive).

`CCC(=O)N1CCN(c2ccc(-n3c(=O)ccc4cnc5ccc(-c6cnc7ccccc7c6)cc5c43)cc2C(F)(F)F)CC1`: the activity change, negative = inhibition is -56% (inactive).

As to `Nc1nc(Cl)nc2c1ncn2C1OC(CO)C(O)C1F` (centres undefined), the activity change, negative = inhibition is -87.6% (active).

On to `O=C(NOCC(O)CO)c1cc(Br)c(F)c(F)c1Nc1ccc(I)cc1F` (centres undefined), for which the activity change, negative = inhibition was 8.99% (inactive).

With `O=c1cc(-c2ccccc2)oc2c(O)c(O)ccc12`, the activity change, negative = inhibition was -85.8% (active).

Take `C[C@H]1[C@@H](O)O[C@@H]2O[C@@]3(C)CC[C@H]4[C@H](C)CC[C@@H]1[C@@]24OO3`: the activity change, negative = inhibition is -93.7% (active).

As to `CC(=O)OC1C(=O)C2(C)C(O)CC3OCC3(OC(C)=O)C2C(OC(=O)c2ccccc2)C2(O)CC(OC(=O)C(O)C(NC(=O)c3ccccc3)c3ccccc3)C(C)=C1C2(C)C` (centres undefined), the activity change, negative = inhibition is -87.7% (active).

As for `COC(=O)[C@H](Cc1cccc(C(=N)N)c1)[C@@H](C)NC(=O)c1ccc(-c2cc[n+]([O-])cc2)cc1`, the activity change, negative = inhibition was -6.72% (inactive).

`N[C@@H](C(=O)O)[C@@H](OCc1ccccc1)C(=O)O` (racemic): the activity change, negative = inhibition was 8.74% (inactive).

`COc1cc(OC)cc(OC)c1`: the activity change, negative = inhibition is 10% (inactive).

On to `COc1ccc(NS(=O)(=O)c2ccc(N=Nc3ccc(O)c(C(=O)O)c3)cc2)nn1`, for which the activity change, negative = inhibition was 5.08% (inactive).

Regarding `CS(=O)(=O)c1ccc(-c2cc(Br)sc2-c2ccc(F)cc2)cc1`, the activity change, negative = inhibition was 22.9% (inactive) and 24.6% (inactive).
